In PubChem BioAssay AID1159580 (chemical genetic matrix, 2015):
Several values for one entry are separate records, joined by “and”; a condition that tells them apart may be missing. Equal entries are not always repeated. The campaign covered roughly 5,500 compounds. About 2,000 (36%) were called active. About 18% were inconclusive and are not listed. Cut-off read from the data, not from the text of the source: active = normalized growth mostly below about 0.91 (no sharp cut-off); inconclusive = no clear call, values can overlap the other calls; inactive = mostly above about 0.92. This is one part of the list.

Test: chemical genetic growth profiling, strain panel (AID 1159580);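 note: tested at 20 µM; growth read once vehicle control cultures reached saturation at 30 °C; 1 = growth at the plate median or of vehicle wells; lower values mean less growth of the strain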
Conditions: S. cerevisiae deletion strains, growth OD

Measured: normalized growth

COC(=O)C1[C@H]2C[C@H]3c4[nH]c5ccccc5c4CCN3C[C@@H]2CC[C@@H]1O (some centres not stated)
inactive: locus YAL013W, strain DEP1, active compounds read low 1.02 | locus YAL021C, strain ccr4, active compounds read low 0.991 | locus YAL026C, strain drs2, active compounds read low 0.981 | locus YAL030W, strain snc1, active compounds read low 0.976 | locus YBL061C, strain skt5, active compounds read low 0.982 | locus YBR009C, strain hhf1, active compounds read low 0.978 | locus YBR021W, strain FUR4, active compounds read low 1.01 | locus YBR023C, strain chs3, active compounds read low 0.964 | locus YBR171W, strain sec66, active compounds read low 0.96 | locus YBR229C, strain ROT2, active compounds read low 1 | locus YBR231C, strain swc5, active compounds read low 0.965 | locus YBR279W, strain paf1, active compounds read low 0.962 | locus YCL011C, strain gbp2, active compounds read low 0.954 | locus YCL016C, strain dcc1, active compounds read low 0.973 | locus YCL029C, strain bik1, active compounds read low 1.03 | locus YCL061C, strain MRC1, active compounds read low 0.976 | locus YCL069W, strain vba3, active compounds read low 0.981 | locus YCR088W, strain abp1, active compounds read low 0.977 | locus YDL005C, strain med2, active compounds read low 0.971 | locus YDL035C, strain GPR1, active compounds read low 1.02 | locus YDL040C, strain nat1, active compounds read low 0.974 | locus YDL074C, strain BRE1, active compounds read low 1.05 | locus YDL101C, strain DUN1, active compounds read low 1.01 | locus YDL134C, strain PPH21, active compounds read low 1.02 | locus YDL185W, strain tfp1, active compounds read low 1.02 | locus YDL192W, strain arf1, active compounds read low 1.02 | locus YDR001C, strain nth1, active compounds read low 0.964 | locus YDR069C, strain doa4, active compounds read low 0.954 | locus YDR101C, strain arx1, active compounds read low 1.01 | locus YDR137W, strain rgp1, active compounds read low 0.945 | locus YDR150W, strain NUM1, active compounds read low 1.01 | locus YDR159W, strain sac3, active compounds read low 0.925 | locus YDR162C, strain NBP2, active compounds read low 1.01 | locus YDR195W, strain ref2 0.943 | locus YDR297W, strain sur2, active compounds read low 0.979 | locus YDR318W, strain mcm21, active compounds read low 1.03 | locus YDR334W, strain swr1, active compounds read low 0.946 | locus YDR335W, strain msn5, active compounds read low 0.97 | locus YDR388W, active compounds read low 1.02 | locus YDR392W, strain spt3, active compounds read low 1.01 | locus YDR502C, strain sam2, active compounds read low 1.01 | locus YEL003W, strain gim4, active compounds read low 0.97 | locus YEL037C, strain rad23, active compounds read low 0.979 | locus YEL061C, strain CIN8 (second series), active compounds read low 0.962 | locus YEL061C, strain CIN8, active compounds read low 1.01 | locus YER015W, strain faa2, active compounds read low 0.983 | locus YER016W, strain bim1, active compounds read low 0.982 | locus YER110C, active compounds read low 1.01 | locus YER111C, strain swi4, active compounds read low 0.986 | locus YER155C, strain BEM2 (second series), active compounds read low 0.945 | locus YER155C, strain BEM2, active compounds read low 1.01 | locus YER167W, strain BCK2, active compounds read low 1.01 | locus YFR010W, strain ubp6, active compounds read low 0.952 | locus YGL078C, strain dbp3, active compounds read low 1.01 | locus YGL086W, strain mad1, active compounds read low 1 | locus YGL167C, strain pmr1, active compounds read low 0.944 | locus YGL173C, strain kem1, active compounds read low 0.989 | locus YGL227W, strain vid30, active compounds read low 0.962 | locus YGL240W, strain doc1, active compounds read low 0.954 | locus YGL248W, strain PDE1, active compounds read low 1.01 | locus YGL253W, strain hxk2, active compounds read low 0.975 | locus YGR078C, strain PAC10, active compounds read low 1.03 | locus YGR135W, strain pre9, active compounds read low 1.01 | locus YGR229C, strain SMI1, active compounds read low 1.01 | locus YGR252W, strain gcn5, active compounds read low 0.976 | locus YHR013C, strain ard1, active compounds read low 0.979 | locus YHR027C, strain rpn1, active compounds read low 0.972 | locus YHR030C, strain SLT2, active compounds read low 1.02 | locus YHR079C, strain IRE1 (second series), active compounds read low 1.02 | locus YHR079C, strain IRE1, active compounds read low 1.02 | locus YHR094C, strain hxt1, active compounds read low 1.01 | locus YHR129C, strain ARP1, active compounds read low 0.999 | locus YHR142W, strain chs7, active compounds read low 0.983 | locus YHR200W, strain rpn10, active compounds read low 1.02 | locus YIL066C, strain RNR3, active compounds read low 1.02 | locus YIL073C, strain SPO22, active compounds read low 1.05 | locus YIL125W, strain kgd1, active compounds read low 1.01 | locus YIR030C, strain dcg1, active compounds read low 1.02 | locus YJL092W, strain hpr5, active compounds read low 0.982 | locus YJL095W, strain BCK1 (second series), active compounds read low 0.981 | locus YJL095W, strain BCK1, active compounds read low 1.05 and 1.01 | locus YJL115W, strain asf1, active compounds read low 0.966 | locus YJL129C, strain trk1, active compounds read low 0.977 | locus YJL134W, strain LCB3, active compounds read low 1.01 | locus YJL154C, strain vps35, active compounds read low 0.964 | locus YJL164C, strain tpk1, active compounds read low 1 | locus YJL166W, strain qcr8, active compounds read low 0.953 | locus YJL168C, strain set2, active compounds read low 1.02 | locus YJL187C, strain SWE1 (second series), active compounds read low 1.03 | locus YJL187C, strain SWE1, active compounds read low 0.98 | locus YJR043C, strain POL32, active compounds read low 1.02 | locus YJR066W, strain TOR1, active compounds read low 1.02
